The text below walks through data of ChEMBL document CHEMBL4513146, “CO-ADD screening of Karazin Kharkiv National University (Ukraine) compounds”.

Each structure is given as a SMILES string. Measured potencies and affinities stand elsewhere.

In the experiment the test system is Escherichia coli. The following applies: Concentration 32 ug.mL-1;; ASSAY_TEST Inhibition of Bacterial Growth; detection method Absorption (OD600); MEDIA CAMHB; plate type 384well; NBS; CORNING #3640; time 18 hr.
With `Cc1ccc(Cl)cc1NC(=O)CSc1nnc2c(=O)n(-c3ccccc3)ccn12`, the Inhibition (as a rule, the change of the read-out against control, counted positive when it falls) is given as -1.12%. For `O=C(CSc1nc2ccccc2n2c(-c3ccccc3)nnc12)Nc1ccc(Br)cc1` the value was -0.27%; for `CCOc1ccc(-n2ccn3c(SCC(=O)Nc4cccc(Cl)c4)nnc3c2=O)cc1`, 2.43%; for `CCc1ccc(NC(=O)Cn2nc3c4cc(-c5ccc(C)c(C)c5)nn4ccn3c2=O)cc1`, -6.18%. `O=S(=O)(c1ccc2nncn2c1)N(Cc1ccccc1F)c1ccc2c(c1)OCCO2`: the Inhibition is recorded as -6.13%. Turning to `CC(C)CCn1c(=O)c2sccc2n2c(=O)n(CC(N)=O)nc12`, the Inhibition was -3.19%. For `COc1ccc(Cl)cc1NC(=O)Cn1nc2c(Sc3ccc(C)cc3C)nccn2c1=O` the value was -8.38%; for `O=C(CSc1nnc2c(=O)n(-c3ccccc3)ccn12)Nc1cccc(F)c1`, -3.48%. The figure for `COc1cccc(-n2ccn3c(=O)n(Cc4ccc([N+](=O)[O-])cc4)nc3c2=O)c1` is -2.91%. For `COc1ccc(NC(=O)Cn2nc3ccc(SC(C)(C)C)nn3c2=O)cc1OC` the value was 2.49%; for `Cc1ccc(NC(=O)Cn2nc3ccc(C(=O)NCc4ccccc4)cn3c2=O)c(Br)c1`, -9.76%; for `O=C(Cn1nc2c(N3CCOCC3)nccn2c1=O)Nc1ccccc1Br`, 6.7%.

On to `COc1ccc(CNC(=O)Cn2nc3c(Sc4ccc(C)cc4C)nccn3c2=O)cc1`, for which the Inhibition is given as -1.79%. For `O=S(=O)(c1ccc2nncn2c1)N(Cc1ccccc1F)c1cccc(F)c1` the value was -18.72%. As for `Cc1cc2nn(CC(=O)N3CCOCC3)c(=O)n2c(Nc2ccc(C)c(F)c2)n1`, the Inhibition is given as -0.78%.

As to `COC(=O)c1ccccc1NC(=O)Cn1nc2c3sc(N4CCCC4)nc3ncn2c1=O`, the Inhibition is recorded as -6.93%. On to `COc1cc(NC(=O)CSc2nnc3c(=O)n(-c4cccc(OC)c4)ccn23)cc(OC)c1`, for which the Inhibition is reported as -9.3%. The figure for `COc1cc(OC)c(NC(=O)Cn2nc3c(SC4CCCCC4)nccn3c2=O)cc1Cl` is -4.1%; for `COc1ccc(NC(=O)CSc2nnc3c(=O)n(-c4ccccc4OC)ccn23)cc1Cl` it is -0.75%. For `Cc1ccc(NC(=O)Cn2nc3c4cc(-c5ccc(Cl)cc5)nn4ccn3c2=O)cc1F` the value was 6.51%. On to `Cc1ccc(CNC(=O)Cn2nc3ccc(SC4CCCCC4)nn3c2=O)cc1`, for which the Inhibition is listed as -11.87%.

With `CCc1nnc2c(SCC(=O)Nc3ccc(Br)cc3)nc3ccccc3n12`, the Inhibition came to 0.98%. The figure for `COc1ccc(N(Cc2ccc(F)cc2)S(=O)(=O)c2ccc3nncn3c2)cc1` is -2.8%; for `Cc1ccc(NC(=O)c2ccc3nnc(SCC(=O)Nc4ccc(F)cc4)n3c2)cc1` it is 5.45%; for `CC(C)CCn1c(=O)c2sccc2n2c(=O)n(CC(=O)N(C)c3ccccc3)nc12` it is -10.35%. For `COc1cccc(Oc2nccn3c(=O)n(CC(=O)Nc4ccc(C)cc4Cl)nc23)c1` the value was -3.8%; for `COC(=O)c1ccc(NC(=O)Cn2nc3ccc(S(=O)(=O)C4CCCCC4)nn3c2=O)cc1`, -7.53%; for `CCCCOc1ccc(-c2cc3c4nnc(SCC(=O)NCc5ccccc5)n4ccn3n2)cc1`, -6.82%. For `CCc1ccc(N(Cc2cc(F)cc(F)c2)S(=O)(=O)c2cccn3c(C)nnc23)cc1` the value was -0.39%; for `Cc1cc2nn(CC(=O)Nc3ccc(F)c(F)c3)c(=O)n2c(Nc2ccc(F)c(C)c2)n1`, -3.91%; for `COc1ccc(-c2cc3c4nn(CC(=O)Nc5ccc(C)c(F)c5)c(=O)n4ccn3n2)cc1`, 2.58%.

Take `CCOc1ccc(C(=O)CSc2nnc3c(=O)n(-c4ccc(C)c(C)c4)ccn23)cc1`: the Inhibition is on record as -11.39%. The figure for `CCOc1ccc(-n2ccn3c(SCC(=O)Nc4ccc(C)c(C)c4)nnc3c2=O)cc1` is -21.19%. The figure for `O=C(CSc1nnc2c(=O)n(-c3ccc(F)cc3)ccn12)c1ccccc1Cl` is -2.26%; for `Cc1cccc(Cn2nc3c(=O)n(-c4cccc(Cl)c4C)ccn3c2=O)c1` it is -16.69%. Consider `Cc1ccc(-n2ccn3c(SCC(N)=O)nnc3c2=O)cc1C`, for which the Inhibition is on record as 0.16%.

For the compound `O=c1c2nn(Cc3cccc(F)c3)c(=O)n2ccn1-c1ccccc1`, the Inhibition is on record as -7.67%. For `O=c1c2sccc2n2c(=S)[nH]nc2n1CC1CCCO1` (centres undefined) the value was -0.32%; for `COc1cccc(CN(c2cccc(F)c2)S(=O)(=O)c2ccc3nnc(C)n3c2)c1`, -2.32%.
